Results: publication PMC12136788
Over roughly 24,000 sequences, “enrichment r” has its median near 0.99; the highest 2% begin near 3.7. This is one part of a sample in which the highest values are shown more often than they occur.

T1: UNK ZnF1-3 (human, UniProt Q9C0B0 31-174)
T1 sequence: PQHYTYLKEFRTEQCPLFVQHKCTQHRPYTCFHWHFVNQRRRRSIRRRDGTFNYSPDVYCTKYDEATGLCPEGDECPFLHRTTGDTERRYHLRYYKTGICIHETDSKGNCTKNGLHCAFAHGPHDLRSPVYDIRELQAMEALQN

B1: 113942580_113943501_80_5pUTR_ENSG00000119927_ENST00000348367|human|control|control (ssRNA)
RNA: GGGAGUUCUACAGUCCGACGAUCAUAAAACUUCAGGACUCAGCUAUCAGUUUCGGGUGCAGAAUGUCCAUACAACAGGGGAGCCGCUGCUGCCCUAGCAGCUCCAGCUUCGGCUGCUGCAGAAGCCCGCACUUCCAGUCCCGGCAACAGAGGAUUGAGCAUCA
B2: chr7:65419240:65419241:+_ENSG00000196715_ENST00000360768|hu_mus|motif|central (ssRNA)
RNA: GGGAGUUCUACAGUCCGACGAUCGCUGGCCAUCAGUCUUCCUUAGGCUGCAGCUGUCGCUUCCAGGCCUCAUUCAAAUAAACGGGUCGUUUGUAAUUGAUGAUGAGGAGGAGGAAGUUCAGCACAUAUGUGGUGACGCAGAUGCAACAGAGGAUUGAGCAUCA
B3: chr11:107358869:107358870:+_ENSMUSG00000020720_ENSMUST00000021063|mus_hu|FALSE|FALSE (ssRNA)
RNA: GGGAGUUCUACAGUCCGACGAUCCUCUGGAAGUUGAUAAUUCCUGCUAAUCUGUCUACUUUAGCAAAGAUGGUCUUGUUAACUACUAGAUUUGAGAGAAAGGCUUCGGACUCAUCAACAGAUAGAUCCAGAAGCUGUGCCAUCCAACAGAGGAUUGAGCAUCA
B4: chr3:55808730:55808731:-_ENSMUSG00000027799_ENSMUST00000029374|mus_mus|FALSE|FALSE (ssRNA)
RNA: GGGAGUUCUACAGUCCGACGAUCUGACGUCGUAUGAAUUCUGAAGUCUUUCUCUUCCAUUAUGCUUGAUGUGCACGUUAACUCUACACUCGCAGUCAUGUGAGCAAGCAACCCAAGAUCAUCACUGACACCAAGAUGUACUUGCAACAGAGGAUUGAGCAUCA
B5: 75313438_75313660_4053_CDS_ENSMUSG00000020850_ENSMUST00000102510|mouse|control|control (ssRNA)
RNA: GGGAGUUCUACAGUCCGACGAUCCUUGGACCACCUGAGGUCAGACUGGGGGAUAAGCACAUGGCCCAUCGAGAGCAUGCCAAGCCCACCCAGCUCCUUAGGGGUGUAGAAUACAACAGGCGGGAACCGGCUAGGCAUCUUGGACAACAGAGGAUUGAGCAUCA
B6: chr6:117881578:117881579:-_ENSG00000047932_ENST00000052569|hu_mus|FALSE|FALSE (ssRNA)
RNA: GGGAGUUCUACAGUCCGACGAUCCUUUAAUGUAGAAUAUGUCAUUUUUAUUUACAGGCUAAUUAAGAAUAUGAAACUCAACUAGAUAUAAUACAAUUAUCAUAAAUCCCCUUAUAUGUAAAUUAAUAUAUUUUUUGUUUUAAACAACAGAGGAUUGAGCAUCA
B7: chr19:53454881:53454882:-_ENSMUSG00000025024_ENSMUST00000025997|mus_mus|motif|central (ssRNA)
RNA: GGGAGUUCUACAGUCCGACGAUCGUUUCAUUCUACCAAAGCCAAACAAUGACAACAAUGUAUCUUCCUUACUCAGCAUCGGAGCAAUCAGUUACCUUUAGAAAAAUACAAGGAUAAAAAGGAGAGUGUAAAGUAAAGCCCUGCCAACAGAGGAUUGAGCAUCA
B8: chr19:46159329:46159330:+_ENSMUSG00000015176_ENSMUST00000165017|mus_hu|FALSE|FALSE (ssRNA)
RNA: GGGAGUUCUACAGUCCGACGAUCGGUCAAGUUGUCAAAAAAUGUCUUUCAACAGUAGAAAAGUUUGCUUUCAAAUUAAAAAACAAAGCACGUAUUGCAAACAUCGUGUAAUGAUAAAAUUACAGAAAAAAAUAUAUUCAGAAUCAACAGAGGAUUGAGCAUCA
B9: 207631549_207631669_399_CDS_ENSG00000118246_ENST00000403094|human|control|control (ssRNA)
RNA: GGGAGUUCUACAGUCCGACGAUCAAAAAUGAAUGCAUCCUGAAAGAGAUAUCUAAUGAUAUCAGUUGAUUGCAUUCUGUUAUGAAAGUUAUUUAAAAUGUUCCAGUUUGAAUGAACUAUUUUUGGUUUGCAAAGUCCCAAACACAACAGAGGAUUGAGCAUCA
B10: chr4:95690885:95690886:+_ENSMUSG00000028572_ENSMUST00000156910|mus_mus|mus_mus_mus_hu_False|78_98 (ssRNA)
RNA: GGGAGUUCUACAGUCCGACGAUCUUUAGAAAAUGUUAAUGUUAAAUCUAAAAUAUUGUAAUUUUAAUAUUUUAUUUUACCAGAAGUCACAGGCAAGCAGACACUACAAGAAUAUAUGAAAAUGAAACUCAACAAUAUAACUGUCAACAGAGGAUUGAGCAUCA
B11: chr10:123500321:123500322:-_ENSG00000107669_ENST00000369043|hu_hu|motif|central (ssRNA)
RNA: GGGAGUUCUACAGUCCGACGAUCACGUUAAGAAACUACACACAACAAAUAUUUGCAAAAUGAAUGAAAAAUAGGAUAAAGCGGUUUAAAAGUCAACAUAGUAAUAUUUAUCUAAAUAAUUUUAAUCAAAUGUACAACAUAUUUCAACAGAGGAUUGAGCAUCA
B12: chr4:125586161:125586162:-_ENSG00000151458_ENST00000504087|hu_mus|FALSE|FALSE (ssRNA)
RNA: GGGAGUUCUACAGUCCGACGAUCCACGACGUCCUAAACAGUUGAUUUACAAAAUUUAAAUAUUUGAAUUUCAAAAAUAGCCAUUUAUUAUUAUUUUUUUAUUUGUGGGACCGUUUCUUAUCUUUGUAAUAGAGAAGUCAUUGUCAACAGAGGAUUGAGCAUCA
B13: chr19:15271055:15271056:-_ENSG00000074181_ENST00000263388|hu_hu|FALSE|FALSE (ssRNA)
RNA: GGGAGUUCUACAGUCCGACGAUCCAUAUAUAUAUUUUGUAAAAAAUAAUAAUAAUAAGUUUGUUUAAAUGAAUUUGUUUCUAUACAAAAUGUAAAAAAAAAAAGAAAAAUAAAAAUAAUAAUAAUUCAUUCAUGUCAGAGUGUCAACAGAGGAUUGAGCAUCA
B14: 186301657_186302230_1024_CDS_ENSG00000090520_ENST00000265028|human|control|control (ssRNA)
RNA: GGGAGUUCUACAGUCCGACGAUCGGAAAUAUGUACCUUGUGACCAUCCAAGUGAGUAAUAUCCAUCUCAAAGCCAACCAGUGACUCAACUAAUGAGAUUGUCACAUUUGUGUACAAAUCAUCUCCUCUCCUUUCAAAUAUUGGCAACAGAGGAUUGAGCAUCA
B15: 12963335_12971236_673_CDS_ENSG00000085415_ENST00000262124|human|control|control (ssRNA)
RNA: GGGAGUUCUACAGUCCGACGAUCAUAUUCAAAAAUCUGAACCUUGGCCAUUGCGUUGGGGCUACUGUCAUCACUUCCUACGGCGAUCAUGGGGGAAUGAGCACGAGAGCUUGAAGGGUUCCAAGAAAUACAACUACAGCUUAGCAACAGAGGAUUGAGCAUCA
B16: chr1:154966221:154966222:+_ENSMUSG00000042751_ENSMUST00000043313|mus_mus|FALSE|FALSE (ssRNA)
RNA: GGGAGUUCUACAGUCCGACGAUCUGCAACUCGAAUGCAGUUUUUAUUGAGUUGACUUCCAUAAAGCAAAUCUCACUCUUAAAUUAGCAGAUAUGAUUUUUUAAAAAAUUAAAAAAAAAAAAGCUUCCUCCUCCCCAUUCCAACCAACAGAGGAUUGAGCAUCA

What follows are binders tested against T1, UNK ZnF1-3 (assay: nsRBNS (natural sequence RNA bind-n-seq); RBNS binding buffer (assumed for nsRBNS): 25 mM Tris pH 7.5, 150 mM KCl, 3 mM MgCl2, 0.01% Triton X-100, 500 ug/ml BSA, 20 U/ml SUPERase-In, 4 C; UNK is unkempt and MSI1 is Musashi-1; names of the RNAs are library labels; protein concentration not given here; high values mean tight binding).
Work on B1 yielded a binding signal of 1.22 enrichment R.
In the case of B2, the binding signal is reported as 1.01 enrichment R.
B3 gave a binding signal of 3.65 enrichment R.
Work on B4 yielded a binding signal of 0.64 enrichment R.
With B5 the binding signal was 0.919 enrichment R.
In the case of B6, the binding signal is reported as 4.33 enrichment R.
B7 showed a binding signal of 1.52 enrichment R.
Work on B8 yielded a binding signal of 6.25 enrichment R.
B9 gave a binding signal of 0.397 enrichment R.
B10 showed a binding signal of 3.29 enrichment R.
Work on B11 yielded a binding signal of 6.73 enrichment R.
In the case of B12, the binding signal is reported as 3.35 enrichment R.
B13 gave a binding signal of 9.9 enrichment R.
Work on B14 yielded a binding signal of 0.986 enrichment R.
B15 gave a binding signal of 2.14 enrichment R.
Binder B16 has a binding signal of 3.32 enrichment R.
